# The source made the active and inactive calls.
# Tests used:
# [1] = small molecules captured by biotinylated probe aFSTL3 – biochemical, small-molecule microarray, fluorescence 635/667, stem cell growth factor project, primary screen (AID 1064); details: higher = more signal;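 note: measures binding of the biotinylated anti-FSTL3 antibody to printed compounds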
# [2] = binders from COS7 lysate, DM2A8 probe, primary screen, torsin A project, cell lysate, small-molecule microarray, fluorescence 635/667 (AID 1065); details: higher = more signal, COS7 lysate expressing mutant human TOR1A
# [3] = small molecules captured by biotinylated probe aFGF2 – biochemical, small-molecule microarray, fluorescence 635/667, stem cell growth factor project, primary screen (AID 1067); details: higher = more signal;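 note: measures binding of biotinylated aFGF2 protein to printed compounds on slides; z-score merges feature fluorescence and signal-to-noise across triplicate slides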
# [4] = small molecules captured by biotinylated probe aFGF10 – biochemical, small-molecule microarray, fluorescence 635/667, stem cell growth factor project, primary screen (AID 1071); details: higher = more signal;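 note: score merges 667 nm spot intensity and signal to noise from triplicate slides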
# [5] = target: Neurogenic locus notch homolog protein 2 (Homo sapiens) (UniProt Q04721); test: small molecules binding Notch2 protein – biochemical, small-molecule microarray, 635 nm fluorescence, stem cell growth factors, primary screen (AID 1073); details: higher = more signal
# [6] = target: Pro-neuregulin-1, membrane-bound isoform (Homo sapiens) (UniProt Q02297); test: small molecules binding neuregulin-1 protein – biochemical, small-molecule microarray, fluorescence 635/667, psychiatric disease protein project, primary screen (AID 1075); details: NRG1 binding, 635 nm fluorescence, higher = more signal;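 note: score combines 667 nm spot fluorescence with signal to noise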
# [7] = system: Neuregulin-1 EGF-like domain; test: small molecules binding NRG1 EGF domain – biochemical, small-molecule microarray, 635 nm fluorescence, primary screen (AID 1081); details: higher = more signal;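 note: binding of the protein to compounds printed on small-molecule microarray slides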
# [8] = FRG1 expression reporter modulators in myotubes – cell-based, C2C12 myotubes, firefly/Renilla luciferase, luminescence, FRG1 inhibition for FSHD, primary screen (AID 1084); details: FRG1 promoter luciferase, higher = more signal, called active from +8 up or from −8 down
# [9] = small molecules captured by biotinylated probe aFST – biochemical, small-molecule microarray, fluorescence 635/667, stem cell growth factor project, primary screen (AID 1086); details: higher = more signal;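 note: score merges 667 nm fluorescence with signal-to-noise of each printed compound spot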
# [10] = binders of probe aHhip on microarray, primary screen, stem cell growth factor project, biochemical, small-molecule microarray, fluorescence 635/667 (AID 1087); details: higher = more signal;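 note: score merges spot fluorescence at 667nm with spot signal to noise ratio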
# [11] = system: PRMT1 (protein arginine N-methyltransferase 1); test: small molecules binding arginine methyltransferase PRMT1 – biochemical, small-molecule microarray, 635 nm fluorescence, primary screen (AID 1088); details: higher = more signal;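 note: binding of Prmt1 protein to compounds spotted on small-molecule microarray slides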
# [12] = growth effects on S. cerevisiae YJM789 – YJM789 clinical isolate, OD600, 24 h, basal, primary screen (AID 1089); details: higher = more signal, called active from +8 up or from −8 down;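 note: growth of clinical yeast isolate S. cerevisiae YJM 789 seeded 1000 cells per well; test concentration not given here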
# [13] = S. pombe growth modifiers, basal conditions – strain 972, OD600, 24 h, no modulator, primary screen (AID 1090);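 note: basal condition with compound alone and no growth modifier present; test concentration not given here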; details: S. pombe 972 growth, higher = more signal, called active from +8 up or from −8 down
# [14] = budding yeast growth modifiers under rapamycin – strain BY4716, OD600, 96 h, primary screen (AID 1091); note: test concentration not given here; details: S. cerevisiae BY4716 + rapamycin, higher = more signal, called active from +8 up or from −8 down
# [15] = target: Torsin-1A-interacting protein 2 (Homo sapiens) (UniProt Q8NFQ8); test: small molecules binding lysate-expressed LULL1 – cell lysate, human LULL1 lysate, 635/667 nm fluorescence, primary screen (AID 1092); details: small-molecule microarray, hLULL1 lysate binding, 635 nm fluorescence; higher = more signal;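 note: probe is lysate of COS7 cells overexpressing human LULL1; score merges per-feature 667 nm fluorescence with signal-to-noise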
# [16] = optical density change of DRC41 E. coli – strain DRC41, OD650, 24 h, E. coli filamentation project, primary screen (AID 1093);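 note: MC1000 strain lacking acrAB efflux and sulA so SOS filamentation is blocked; test concentration not given here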; details: E. coli DRC41 growth, higher = more signal, called active from +8 up or from −8 down
# [17] = probe aLefty2 binding to arrayed compounds – biochemical, biotinylated probe, 635/667 nm fluorescence, primary screen (AID 1094); details: small-molecule microarray, higher = more signal;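 note: score merges spot fluorescence near 667 nm with spot signal-to-noise ratio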
# [18] = system: Noggin (protein binding on small-molecule microarray); test: small molecules binding Noggin protein – biochemical, 635/667 nm fluorescence, primary screen (AID 1095); details: 635 nm fluorescence, higher = more signal;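 note: score merges 667 nm feature fluorescence with signal to noise over triplicate slides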
# [19] = target: Neurogenic locus notch homolog protein 3 (Homo sapiens) (UniProt Q9UM47); test: small molecules binding NOTCH3 protein – biochemical, 635/667 nm fluorescence, primary screen (AID 1096); details: small-molecule microarray, 635 nm fluorescence, higher = more signal
# [20] = probe aEGFR binding to arrayed compounds – biochemical, biotinylated probe, 635/667 nm fluorescence, primary screen (AID 1097); details: small-molecule microarray, higher = more signal;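 note: probe is a biotinylated anti-EGFR antibody binding compounds printed on slides; score combines fluorescence near 667 nm and signal to noise of each spot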
# Chain of Neurogenic locus notch homolog protein 3 (Homo sapiens) (Q9UM47 whole entry, looked up): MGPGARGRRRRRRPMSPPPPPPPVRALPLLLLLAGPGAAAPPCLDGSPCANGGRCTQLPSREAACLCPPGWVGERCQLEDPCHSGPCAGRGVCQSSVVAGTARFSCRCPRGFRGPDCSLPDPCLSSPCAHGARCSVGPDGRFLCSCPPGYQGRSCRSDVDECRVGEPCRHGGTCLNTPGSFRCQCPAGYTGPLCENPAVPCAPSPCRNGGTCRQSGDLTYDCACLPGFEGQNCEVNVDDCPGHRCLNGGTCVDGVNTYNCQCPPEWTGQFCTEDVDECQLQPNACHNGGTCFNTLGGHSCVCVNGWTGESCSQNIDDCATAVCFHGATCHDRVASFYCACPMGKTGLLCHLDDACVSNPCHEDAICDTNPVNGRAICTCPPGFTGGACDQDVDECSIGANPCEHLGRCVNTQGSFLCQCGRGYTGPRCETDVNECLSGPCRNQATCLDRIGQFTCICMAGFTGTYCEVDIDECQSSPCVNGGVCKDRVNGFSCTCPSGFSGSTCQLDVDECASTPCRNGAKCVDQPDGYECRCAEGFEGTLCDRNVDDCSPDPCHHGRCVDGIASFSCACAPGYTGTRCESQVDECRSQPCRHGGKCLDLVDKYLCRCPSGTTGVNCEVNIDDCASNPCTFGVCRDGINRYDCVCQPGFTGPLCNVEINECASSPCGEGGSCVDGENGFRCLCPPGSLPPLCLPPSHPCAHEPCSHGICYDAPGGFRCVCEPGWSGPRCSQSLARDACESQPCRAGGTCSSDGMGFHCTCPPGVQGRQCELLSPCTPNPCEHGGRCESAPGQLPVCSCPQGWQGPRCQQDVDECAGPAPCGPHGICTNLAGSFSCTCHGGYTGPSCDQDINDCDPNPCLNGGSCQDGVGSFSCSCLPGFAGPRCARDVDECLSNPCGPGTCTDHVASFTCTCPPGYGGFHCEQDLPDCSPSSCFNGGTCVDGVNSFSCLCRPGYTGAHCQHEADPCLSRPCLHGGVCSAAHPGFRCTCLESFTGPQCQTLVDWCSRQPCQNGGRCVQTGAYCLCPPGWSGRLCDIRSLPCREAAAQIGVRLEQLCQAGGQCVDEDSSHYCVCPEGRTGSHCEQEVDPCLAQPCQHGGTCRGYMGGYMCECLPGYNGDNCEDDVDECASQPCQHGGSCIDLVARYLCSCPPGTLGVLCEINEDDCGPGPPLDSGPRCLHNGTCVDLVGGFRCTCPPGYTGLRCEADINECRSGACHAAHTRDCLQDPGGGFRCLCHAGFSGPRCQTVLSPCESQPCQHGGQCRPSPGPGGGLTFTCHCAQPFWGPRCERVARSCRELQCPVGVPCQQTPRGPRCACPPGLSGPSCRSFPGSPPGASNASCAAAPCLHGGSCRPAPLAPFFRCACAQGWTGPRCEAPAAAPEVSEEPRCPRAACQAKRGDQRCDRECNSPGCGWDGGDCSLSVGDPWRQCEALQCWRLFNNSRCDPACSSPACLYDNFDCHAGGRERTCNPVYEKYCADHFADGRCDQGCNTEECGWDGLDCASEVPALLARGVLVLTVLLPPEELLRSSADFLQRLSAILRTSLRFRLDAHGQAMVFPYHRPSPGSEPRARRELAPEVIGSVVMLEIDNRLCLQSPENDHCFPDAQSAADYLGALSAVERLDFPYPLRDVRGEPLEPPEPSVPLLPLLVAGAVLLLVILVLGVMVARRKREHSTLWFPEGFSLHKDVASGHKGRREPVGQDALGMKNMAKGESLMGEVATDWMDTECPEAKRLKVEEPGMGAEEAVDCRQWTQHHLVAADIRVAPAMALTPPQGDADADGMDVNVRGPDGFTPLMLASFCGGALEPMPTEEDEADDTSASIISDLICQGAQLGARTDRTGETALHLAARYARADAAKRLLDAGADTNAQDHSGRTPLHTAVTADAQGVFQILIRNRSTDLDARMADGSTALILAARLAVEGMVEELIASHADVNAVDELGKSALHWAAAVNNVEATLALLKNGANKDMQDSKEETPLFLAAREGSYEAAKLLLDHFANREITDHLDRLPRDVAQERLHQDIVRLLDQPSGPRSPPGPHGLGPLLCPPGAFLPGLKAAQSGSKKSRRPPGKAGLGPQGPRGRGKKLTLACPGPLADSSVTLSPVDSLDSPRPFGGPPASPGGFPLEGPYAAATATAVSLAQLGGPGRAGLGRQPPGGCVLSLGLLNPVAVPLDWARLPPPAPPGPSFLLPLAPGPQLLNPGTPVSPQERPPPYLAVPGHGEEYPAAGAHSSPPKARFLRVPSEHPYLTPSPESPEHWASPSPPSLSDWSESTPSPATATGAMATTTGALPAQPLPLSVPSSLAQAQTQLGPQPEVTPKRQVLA
# Chain of Neurogenic locus notch homolog protein 2 (Homo sapiens) (Q04721 whole entry, looked up, canonical isoform): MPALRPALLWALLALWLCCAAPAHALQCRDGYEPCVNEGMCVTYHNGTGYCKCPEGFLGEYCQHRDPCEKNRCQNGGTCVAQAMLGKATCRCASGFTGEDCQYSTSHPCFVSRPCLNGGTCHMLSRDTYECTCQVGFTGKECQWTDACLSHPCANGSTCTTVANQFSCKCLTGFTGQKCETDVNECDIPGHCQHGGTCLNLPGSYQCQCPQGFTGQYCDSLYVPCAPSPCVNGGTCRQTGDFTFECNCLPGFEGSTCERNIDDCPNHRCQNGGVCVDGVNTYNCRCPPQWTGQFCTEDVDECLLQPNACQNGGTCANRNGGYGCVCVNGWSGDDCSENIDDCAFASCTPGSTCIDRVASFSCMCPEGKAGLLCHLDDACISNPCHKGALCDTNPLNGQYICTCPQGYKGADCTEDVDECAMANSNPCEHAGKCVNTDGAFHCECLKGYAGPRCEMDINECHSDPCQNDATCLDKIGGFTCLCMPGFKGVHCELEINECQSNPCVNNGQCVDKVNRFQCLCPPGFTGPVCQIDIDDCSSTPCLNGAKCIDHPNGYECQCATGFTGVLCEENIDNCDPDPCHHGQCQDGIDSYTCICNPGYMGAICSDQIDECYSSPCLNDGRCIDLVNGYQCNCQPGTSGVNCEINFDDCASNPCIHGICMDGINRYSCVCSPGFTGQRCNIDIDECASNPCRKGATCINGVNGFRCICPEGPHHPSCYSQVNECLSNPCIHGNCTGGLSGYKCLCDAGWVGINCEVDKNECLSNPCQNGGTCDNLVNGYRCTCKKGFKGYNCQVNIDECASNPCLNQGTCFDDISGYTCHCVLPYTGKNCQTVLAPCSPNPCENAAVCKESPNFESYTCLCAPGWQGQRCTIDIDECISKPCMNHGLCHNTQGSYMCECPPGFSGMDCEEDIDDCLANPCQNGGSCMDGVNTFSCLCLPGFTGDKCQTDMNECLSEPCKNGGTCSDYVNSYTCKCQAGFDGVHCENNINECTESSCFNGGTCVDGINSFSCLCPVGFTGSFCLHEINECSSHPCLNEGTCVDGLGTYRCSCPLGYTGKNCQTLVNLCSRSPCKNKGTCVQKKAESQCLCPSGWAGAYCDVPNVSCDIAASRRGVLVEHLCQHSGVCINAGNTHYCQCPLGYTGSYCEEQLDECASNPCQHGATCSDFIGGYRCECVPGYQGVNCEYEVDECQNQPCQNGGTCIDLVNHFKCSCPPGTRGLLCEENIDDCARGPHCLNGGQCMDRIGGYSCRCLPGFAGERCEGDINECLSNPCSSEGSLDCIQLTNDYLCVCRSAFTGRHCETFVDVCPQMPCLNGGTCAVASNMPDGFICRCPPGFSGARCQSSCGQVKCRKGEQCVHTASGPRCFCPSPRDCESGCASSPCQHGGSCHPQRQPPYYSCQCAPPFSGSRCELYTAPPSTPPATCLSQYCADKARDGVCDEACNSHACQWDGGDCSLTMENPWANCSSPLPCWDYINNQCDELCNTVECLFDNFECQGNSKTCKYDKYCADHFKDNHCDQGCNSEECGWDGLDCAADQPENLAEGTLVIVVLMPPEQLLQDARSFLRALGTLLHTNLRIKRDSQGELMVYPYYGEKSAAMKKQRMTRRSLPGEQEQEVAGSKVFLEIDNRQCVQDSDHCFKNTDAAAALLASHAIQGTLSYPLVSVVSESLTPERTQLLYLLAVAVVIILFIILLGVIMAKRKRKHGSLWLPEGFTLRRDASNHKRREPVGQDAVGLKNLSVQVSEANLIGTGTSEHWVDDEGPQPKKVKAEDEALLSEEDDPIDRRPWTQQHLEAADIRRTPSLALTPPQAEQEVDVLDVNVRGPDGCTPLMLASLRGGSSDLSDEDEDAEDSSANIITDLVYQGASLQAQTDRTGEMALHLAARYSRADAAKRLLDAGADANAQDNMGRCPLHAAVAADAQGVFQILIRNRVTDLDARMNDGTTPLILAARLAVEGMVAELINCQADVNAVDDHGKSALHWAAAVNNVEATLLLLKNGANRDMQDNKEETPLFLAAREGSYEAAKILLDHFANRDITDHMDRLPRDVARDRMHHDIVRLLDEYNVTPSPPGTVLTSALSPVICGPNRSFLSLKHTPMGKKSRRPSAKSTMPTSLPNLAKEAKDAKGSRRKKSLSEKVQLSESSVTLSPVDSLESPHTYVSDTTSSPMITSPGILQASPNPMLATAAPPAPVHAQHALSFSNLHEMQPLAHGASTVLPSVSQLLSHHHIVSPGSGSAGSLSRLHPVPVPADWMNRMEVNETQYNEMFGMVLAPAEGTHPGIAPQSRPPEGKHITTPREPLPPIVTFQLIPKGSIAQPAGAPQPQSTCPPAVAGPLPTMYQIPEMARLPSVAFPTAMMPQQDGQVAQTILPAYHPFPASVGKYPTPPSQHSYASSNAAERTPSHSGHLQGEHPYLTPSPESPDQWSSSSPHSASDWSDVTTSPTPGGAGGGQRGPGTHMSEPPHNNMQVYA
SMILES,composite z-score [1],composite z-score [2],composite z-score [3],composite z-score [4],composite z-score [5],composite z-score [6],composite z-score [7],z-score [8],composite z-score [9],composite z-score [10],composite z-score [11],z-score [12],z-score [13],z-score [14],composite z-score [15],z-score [16],composite z-score [17],composite z-score [18],composite z-score [19],composite z-score [20]
C=C(C(=O)CC[C@H](OC(=O)c1cccnc1)c1ccccc1OCCO)C(C)C,0.0323,1.78,-0.133,0.636,0.0984,-0.124,0.962,0.276 (inactive),0.106,-0.204,1.53,-2.6 (inactive),-0.267 (inactive),-0.598 (inactive),1.58,-0.0377 (inactive),0.0692,1.71,0.423,0.0004
C=CCNC(=O)[C@@H]1[C@H]2C(=O)O[C@H](c3ccccc3)[C@H](c3ccccc3)N2[C@H](c2ccccc2OCCO)[C@@]12C(=O)N(C(=O)OCCOC)c1ccc(C#CCC(C(=O)OC)C(=O)OC)cc12,2.39,0.691,0.605,1.16,1.6,2.26,1.31,0.847 (inactive),3.09,0.856,1.53,1.38 (inactive),2.06 (inactive),6.46 (inactive),3.56,0.221 (inactive),0.891,1.9,1.07,0.573
COCCCNC(=O)[C@]1(Cc2ccccc2N=[N+]=[N-])N=C(c2ccc(OCCCO)cc2)O[C@@H]1c1ccccc1CN=[N+]=[N-],0.201,0.157,0.182,1.05,1.68,1.49,1.33,-0.0402 (inactive),1.33,-0.0296,1.51,-1.24 (inactive),-0.365 (inactive),4.94 (inactive),3.18,1.01 (inactive),0.465,0.579,1.09,0.606
C=CC[C@@]1(C(=O)NCc2ccccc2)N=C(c2ccc(OCCCO)cc2)O[C@@H]1c1ccccc1CN=[N+]=[N-],0.351,-0.651,0.153,0.799,1.54,1.57,1.2,-2.56 (inactive),1.44,-0.0237,0.985,0.371 (inactive),1.68 (inactive),4.84 (inactive),3.17,-0.759 (inactive),0.418,0.0824,0.901,0.0149

# Reference: PubChem BioAssay
